Data: PubChem BioAssay (EPA / NIEHS)
Inconclusive results are not listed. Active and inactive are the calls of the source. The calls were made as follows: active = hit-call score of the fitted dose curve at least 0.9, where 1 is the maximum; inconclusive = response in the unintended direction; inactive = score below 0.9.

What was measured:
[1] = molecular target: Estrogen receptor (Homo sapiens) (UniProt P03372); assay: OT_ER_ERaERa_1440: Odyssey Thera (OT) 24-hour HEK293T Protein-Complementation Assay for Estrogen Receptor-alpha/-alpha Homodimer (AID 2283349);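 also: hits raise fluorescence above DMSO for agonists and antagonists alike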
Sequence of Estrogen receptor (Homo sapiens) (P03372 whole entry, looked up, the tested form may be a part): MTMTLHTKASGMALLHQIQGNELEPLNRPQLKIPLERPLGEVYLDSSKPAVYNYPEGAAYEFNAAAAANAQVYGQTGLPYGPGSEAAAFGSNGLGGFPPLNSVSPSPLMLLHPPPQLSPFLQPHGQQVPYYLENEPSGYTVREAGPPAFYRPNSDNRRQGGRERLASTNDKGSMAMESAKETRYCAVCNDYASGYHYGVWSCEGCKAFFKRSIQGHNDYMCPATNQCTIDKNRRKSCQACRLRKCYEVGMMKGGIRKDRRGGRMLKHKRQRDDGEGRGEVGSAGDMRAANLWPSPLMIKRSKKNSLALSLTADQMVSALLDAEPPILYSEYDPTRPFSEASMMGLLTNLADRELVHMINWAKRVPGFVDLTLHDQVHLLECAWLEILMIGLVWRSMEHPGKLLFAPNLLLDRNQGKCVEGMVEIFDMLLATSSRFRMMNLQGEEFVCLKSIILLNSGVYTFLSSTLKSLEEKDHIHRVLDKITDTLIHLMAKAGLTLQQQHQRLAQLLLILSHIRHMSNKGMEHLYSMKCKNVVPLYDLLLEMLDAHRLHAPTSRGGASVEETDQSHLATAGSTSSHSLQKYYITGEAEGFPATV
Outline: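 Stably transfected HEK293T; ERα LBD homodimer PCA. 24 h dosing, fluorescence intensity read, gain-of-signal vs DMSO.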

[2] = molecular target: Estrogen receptor (Homo sapiens) (UniProt P03372); assay: OT_ER_ERaERa_0480: Odyssey Thera (OT) 8-hour HEK293T Protein-Complementation Assay for Estrogen Receptor-alpha/-alpha Homodimer (AID 2283351);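 also: rise in fluorescence from reassembled reporter fragments on ERα LBD homodimer in nucleus or whole cell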
Outline: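 Cells were treated for 8 hours, then imaged on a laser scanning plate cytometer. Complementation of reporter fragments fused to the human ERα ligand-binding domain (residues 310-547) in HEK293T gave fluorescence, and gain of signal over vehicle was fitted.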

[3] = molecular target: Estrogen receptor (Homo sapiens) + Estrogen receptor beta (Homo sapiens) (UniProt P03372+Q92731); assay: OT_ER_ERaERb_1440: Odyssey Thera (OT) 24-hour HEK293T Protein-Complementation Assay for Estrogen Receptor-alpha/-beta Homodimer (AID 2283356);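 also: heteromer of ER alpha and ER beta binding domains; hits raise reporter fluorescence and both agonists and antagonists give an increase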
Sequence of Estrogen receptor (Homo sapiens) + Estrogen receptor beta (Homo sapiens) (P03372 whole entry, looked up, the tested form may be a part): as above
Sequence of Estrogen receptor (Homo sapiens) + Estrogen receptor beta (Homo sapiens) (Q92731 whole entry, looked up, the tested form may be a part): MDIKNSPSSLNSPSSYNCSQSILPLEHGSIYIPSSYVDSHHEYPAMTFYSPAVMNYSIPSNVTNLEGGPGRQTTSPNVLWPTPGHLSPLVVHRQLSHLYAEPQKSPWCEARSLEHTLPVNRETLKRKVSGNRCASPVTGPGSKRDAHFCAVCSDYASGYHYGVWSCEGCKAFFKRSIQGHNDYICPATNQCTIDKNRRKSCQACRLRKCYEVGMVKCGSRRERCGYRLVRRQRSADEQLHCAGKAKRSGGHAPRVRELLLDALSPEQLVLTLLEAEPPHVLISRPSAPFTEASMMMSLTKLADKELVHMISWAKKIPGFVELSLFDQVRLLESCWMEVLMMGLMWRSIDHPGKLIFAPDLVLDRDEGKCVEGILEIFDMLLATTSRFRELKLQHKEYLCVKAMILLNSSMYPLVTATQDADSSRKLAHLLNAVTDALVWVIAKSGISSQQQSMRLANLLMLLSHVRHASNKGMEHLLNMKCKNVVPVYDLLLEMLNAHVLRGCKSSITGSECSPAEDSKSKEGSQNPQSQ
Outline: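 Stable HEK293T PCA line, ERα LBD 310-547 + ERβ LBD 263-489 fused to reporter fragments; 24 h treatment; fluorescence read by laser scanning cytometry; positive fitting direction relative to DMSO.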

[4] = molecular target: Estrogen receptor beta (Homo sapiens) (UniProt Q92731); assay: OT_ER_ERbERb_0480: Odyssey Thera (OT) 8-hour HEK293T Protein-Complementation Assay for Estrogen Receptor-beta/-beta Homodimer (AID 2283357);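 also: active means signal gain over DMSO baseline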
Sequence of Estrogen receptor beta (Homo sapiens) (Q92731 whole entry, looked up, the tested form may be a part): as above
Outline: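 Fluorescence gain from complemented reporter fragments on ER-beta LBD homodimer in HEK293T was quantified against DMSO controls after 8 h treatment, fixation in 4% formaldehyde and Draq5 staining.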

[5] = molecular target: human Peroxisome Proliferator-activated Receptor alpha (PPARa), PPARA (gene 5465) (UniProt Q07869); assay: NVS_NR_hPPARa: NovaScreen (NVS) Nuclear Receptor Binding Assay for human Peroxisome Proliferator-activated Receptor alpha (PPARa) (AID 2283359);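 also: activity means loss of TR-FRET signal versus DMSO baseline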
Sequence of human Peroxisome Proliferator-activated Receptor alpha (PPARa), PPARA (gene 5465) (Q07869 whole entry, looked up): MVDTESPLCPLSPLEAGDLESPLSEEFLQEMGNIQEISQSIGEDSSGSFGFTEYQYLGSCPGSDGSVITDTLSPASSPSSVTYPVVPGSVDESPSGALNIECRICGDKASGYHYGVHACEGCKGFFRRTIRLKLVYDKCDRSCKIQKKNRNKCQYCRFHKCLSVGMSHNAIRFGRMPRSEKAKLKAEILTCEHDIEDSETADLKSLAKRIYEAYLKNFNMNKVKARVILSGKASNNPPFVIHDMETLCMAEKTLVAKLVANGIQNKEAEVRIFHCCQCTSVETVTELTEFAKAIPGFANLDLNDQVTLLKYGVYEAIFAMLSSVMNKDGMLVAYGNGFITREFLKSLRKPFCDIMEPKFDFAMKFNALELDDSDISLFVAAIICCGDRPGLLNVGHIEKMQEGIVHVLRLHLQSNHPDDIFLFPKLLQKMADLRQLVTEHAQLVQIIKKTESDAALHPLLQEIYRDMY
Outline: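 One-hour incubation, cell-free extracted protein, TR-FRET binding readout; signal loss vs DMSO scored. Screen: 25 uM duplicates, confirmatory dose series for actives.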

Measured: AC50

CCCOc1ccc(S(=O)(=O)N2CCN(CC)CC2)cc1-c1nc2c(CC)n(Cc3ccccn3)nc2c(=O)[nH]1
not listed: [5]
inactive: all other assays above

Cc1ncc([C@@H](CCCCCCc2ccc3c(n2)NCCC3)CC(=O)O)cn1
inactive: all assays above

O=C(O)c1cccc(C[C@@H]2COc3ccc(OCc4nc5cc(F)ccc5s4)cc3[C@@H]2O)c1
inactive: all assays above

NC(=O)NN=Cc1ccc([N+](=O)[O-])o1
inactive: [1] | [2] | [3]

OC[C@H]1O[C@@H]2O[C@H]3[C@H](O)[C@@H](O)[C@@H](O[C@H]4[C@H](O)[C@@H](O)[C@@H](O[C@H]5[C@H](O)[C@@H](O)[C@@H](O[C@H]6[C@H](O)[C@@H](O)[C@@H](O[C@H]7[C@H](O)[C@@H](O)[C@@H](O[C@H]1[C@H](O)[C@H]2O)O[C@@H]7CO)O[C@@H]6CO)O[C@@H]5CO)O[C@@H]4CO)O[C@@H]3CO
not listed: [5]
inactive: all other assays above

CCc1ccc(O)c(C(C)(C)C)c1
active: [4] 11.9 µM
inactive: all other assays above

Cc1cccc(O)c1C
not listed: [5]
inactive: all other assays above

Cc1nccn1-c1ccc(Sc2cccc(C3(C(N)=O)CCOCC3)c2)cc1
active: [3] 20.9 µM | [4] 32.3 µM
inactive: all other assays above

O=S1(=O)CCCO1
not listed: [5]
inactive: all other assays above

NC(N)=O
not listed: [5]
inactive: all other assays above

C[C@@H](Oc1ccc(CNC(=O)c2cccnc2Oc2ccc3c(c2)OCO3)c(F)c1)C(=O)O
not listed: [5]
inactive: all other assays above

CCCCN1C(=O)[C@@H]([C@H](O)C2CCCCC2)NC(=O)C12CCN(Cc1ccc(Oc3ccc(C(=O)O)cc3)cc1)CC2
not listed: [4]
inactive: all other assays above

CNC(C)=O
not listed: [5]
inactive: all other assays above

CC(C)CC(C)O (stereo not drawn)
not listed: [5]
inactive: all other assays above

O=C1CN(N=Cc2ccc([N+](=O)[O-])o2)C(=O)N1
inactive: [1] | [2] | [4]

CC(C)c1nnc2ccc(-c3ocnc3-c3cc(F)ccc3F)cn12
not listed: [5]
inactive: all other assays above

c1ccc2c(c1)-c1cccc3c1c-2cc1ccccc13
not listed: [5]
inactive: all other assays above

CCn1nc(C)c2c1C(=O)NCC(c1ccc(O)cc1)=N2
not listed: [5]
inactive: all other assays above

CC[C@H](C)C(=O)O[C@H]1C[C@H](O)C=C2C=C[C@H](C)[C@H](CC[C@@H](O)C[C@@H](O)CC(=O)O)[C@H]21
not listed: [5]
inactive: all other assays above
